# Measurements as given in the supplement of paper PMC10037445.
# Over roughly 2,900 compounds, “NF-kB SEAP reporter activity, fold change vs agonist alone” has its median near 0.99; the highest 2% begin near 2.6. What follows is part of a selection rich in the highest values, with near analogues and random picks from the rest.
# How the values were obtained:
# [1] = test system: RAW-Dual; test: NF-kB SEAP reporter activity, fold change vs agonist alone; higher = enhanced NF-kB activity; conditions: cytotoxicity flag (confluency mask): not cytotoxic
# In short: (§1)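 Reporter activity is given as fold change relative to agonist-alone wells. To measure it, 50 nL of library stock was pin-tooled onto RAW-Dual macrophages (50,000 cells/well, DMEM, 384-well plates), a PRR agonist followed 1 h later, and cells stayed at 37 °C, 5% CO2. Twenty hours on, supernatant was assayed for IRF (QuantiLuc luminescence) and NF-κB (QuantiBlue, 620 nm absorbance), and wells under 70% of agonist-control IncuCyte confluency in both mask sets were marked cytotoxic.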
# [2] = test system: RAW-Dual; test: NF-kB SEAP reporter activity, fold change vs agonist alone; cytotoxicity flag (confluency mask): not cytotoxic; higher = enhanced NF-kB activity
# In short: as §1
# [3] = library stock concentration (final ~1000-fold dilution): 10 mM, agonist: Imiquimod (TLR7) […]
# [4] = library stock concentration (final ~1000-fold dilution): 10 mM, agonist: MPLA (TLR4) […]
# [5] = agonist: ODN 1826 (TLR9) 0.5 ug/mL
# [6] = agonist: Pam2CSK4 (TLR2/6) 0.1 ug/mL
# [7] = agonist: Pam3CSK4 (TLR2/1) 0.1 ug/mL
compound,measurement,setting,value
COC(C)Cn1c(=O)n(C)c2cnc3ccc(-c4cncc(C(C)(C)O)c4)cc3c21 (stereo not drawn),NF-kB SEAP reporter activity,[1]; [3],0.865
same,NF-kB SEAP reporter activity,[1]; [4],1.85
CC(=O)c1c(C)c2cnc(Nc3ccc(N4CCNCC4)cn3)nc2n(C2CCCC2)c1=O.O=S(=O)(O)CCO,NF-kB SEAP reporter activity,"[1]; library stock concentration (final ~1000-fold dilution): 10 mM water, agonist: Imiquimod (TLR7) […]",0.674
same,NF-kB SEAP reporter activity,"[1]; library stock concentration (final ~1000-fold dilution): 10 mM water, agonist: MPLA (TLR4) […]",1.09
CC(=O)c1c(C)c2cnc(Nc3ccc(N4CCNCC4)cn3)nc2n(C2CCCC2)c1=O.O=S(=O)(O)CCO (library stock concentration (final ~1000-fold dilution): 10 mM water),NF-kB SEAP reporter activity,[2]; agonist: LPS (TLR4) 0.1 ug/mL,1.71
same,NF-kB SEAP reporter activity,[2]; [5],0.449
same,NF-kB SEAP reporter activity,[2]; [6],0.752
same,NF-kB SEAP reporter activity,[2]; [7],1.29
CCC(Nc1ncnc2[nH]cnc12)c1nc2cccc(F)c2c(=O)n1-c1ccccc1 (stereo not drawn) (library stock concentration (final ~1000-fold dilution): 10 mM),NF-kB SEAP reporter activity,[2]; agonist: LPS (TLR4) 0.1 ug/mL,1.27
same,NF-kB SEAP reporter activity,[2]; [5],1.08
same,NF-kB SEAP reporter activity,[2]; [6],0.969
same,NF-kB SEAP reporter activity,[2]; [7],0.843
CCC(Nc1ncnc2[nH]cnc12)c1nc2cccc(F)c2c(=O)n1-c1ccccc1 (stereo not drawn),NF-kB SEAP reporter activity,[1]; [3],0.75
same,NF-kB SEAP reporter activity,[1]; [4],0.952
CC(NC(=O)c1ncnc(N)c1Cl)c1ncc(C(=O)Nc2cc(C(F)(F)F)c(Cl)cn2)s1 (stereo not drawn) (library stock concentration (final ~1000-fold dilution): 10 mM),NF-kB SEAP reporter activity,[2]; agonist: LPS (TLR4) 0.1 ug/mL,0.632
same,NF-kB SEAP reporter activity,[2]; [5],0.495
same,NF-kB SEAP reporter activity,[2]; [6],0.383
same,NF-kB SEAP reporter activity,[2]; [7],0.417
CC(NC(=O)c1ncnc(N)c1Cl)c1ncc(C(=O)Nc2cc(C(F)(F)F)c(Cl)cn2)s1 (stereo not drawn),NF-kB SEAP reporter activity,[1]; [3],0.623
same,NF-kB SEAP reporter activity,[1]; [4],0.876
O=C1C(Cc2ccc(O)cc2)N2C(=O)CCN(C(=O)NCc3ccccc3)C2CN1Cc1cccc2ccccc12 (stereo not drawn) (library stock concentration (final ~1000-fold dilution): 10 mM),NF-kB SEAP reporter activity,[2]; agonist: LPS (TLR4) 0.1 ug/mL,3.72
same,NF-kB SEAP reporter activity,[2]; [5],1.08
same,NF-kB SEAP reporter activity,[2]; [6],0.484
same,NF-kB SEAP reporter activity,[2]; [7],0.63
O=C1C(Cc2ccc(O)cc2)N2C(=O)CCN(C(=O)NCc3ccccc3)C2CN1Cc1cccc2ccccc12 (stereo not drawn),NF-kB SEAP reporter activity,[1]; [3],1.45
same,NF-kB SEAP reporter activity,[1]; [4],2.26
CNCCN1CCC(OCc2ccccc2)CC1.Cl.Cl (library stock concentration (final ~1000-fold dilution): 10 mM),NF-kB SEAP reporter activity,[2]; agonist: LPS (TLR4) 0.1 ug/mL,1.03
same,NF-kB SEAP reporter activity,[2]; [5],1.45
same,NF-kB SEAP reporter activity,[2]; [6],0.877
same,NF-kB SEAP reporter activity,[2]; [7],1.53
CNCCN1CCC(OCc2ccccc2)CC1.Cl.Cl,NF-kB SEAP reporter activity,[1]; [3],1.55
same,NF-kB SEAP reporter activity,[1]; [4],0.921
CC1OC(OC2C(Oc3cc(O)c(C(=O)CCc4ccc(O)cc4)c(O)c3)OC(CO)C(O)C2O)C(O)C(O)C1O (stereo not drawn) (library stock concentration (final ~1000-fold dilution): 10 mM),NF-kB SEAP reporter activity,[2]; agonist: LPS (TLR4) 0.1 ug/mL,0.867
same,NF-kB SEAP reporter activity,[2]; [5],0.991
same,NF-kB SEAP reporter activity,[2]; [6],0.784
same,NF-kB SEAP reporter activity,[2]; [7],1.06
CC1OC(OC2C(Oc3cc(O)c(C(=O)CCc4ccc(O)cc4)c(O)c3)OC(CO)C(O)C2O)C(O)C(O)C1O (stereo not drawn),NF-kB SEAP reporter activity,[1]; [3],0.957
same,NF-kB SEAP reporter activity,[1]; [4],1.03
